Drawing on PubChem BioAssay (EPA / NIEHS), this text covers outcome and AC50 for 14 molecules.

Results filed as inconclusive are left out. Activity calls are given as the source filed them. How the source made its calls, unless noted: active means hit-call score of the fitted dose curve at least 0.9, where 1 is the maximum; inconclusive means response in the unintended direction; inactive means score below 0.9.

The target of assay [1] is Cellular tumor antigen p53 (Homo sapiens) (UniProt P04637). Kind of assay: TOX21_p53_BLA_p2_ratio: Tox21 HCT-116 p53 Agonism Beta-lactamase Assay, Ratio, Phase 2 (AID 2283592). The method in brief:
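An inducible beta-lactamase reporter in HCT116 cells signals p53 pathway activation. After 16 h chemical exposure at 37C, cells load CCF4-AM substrate for 2 h at room temperature; activity is the cleaved/uncleaved emission ratio relative to DMSO.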

The target is the same in assay [2]. Put plainly: TOX21_p53_BLA_p3_ratio: Tox21 HCT-116 p53 Agonism Beta-lactamase Assay, Ratio, Phase 3 (AID 2283596). The method in brief:
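HCT116 p53-bla cells (4000/well) given compound in DMSO (217-fold dilution) after 5 h, incubated 16 h at 37C. CCF4-AM substrate 2 h at room temperature; 460/530 nm emission ratio, gain fitted against DMSO.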

Assay [3] shares this target. Put plainly: TOX21_p53_BLA_p5_ratio: Tox21 HCT-116 p53 Agonism Beta-lactamase Assay, Ratio, Phase 5 (AID 2283599). The method in brief:
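HCT-116 cells carrying a p53-inducible beta-lactamase reporter were seeded at 4000 cells/well and dosed after 5 h with compound in DMSO (217-fold dilution). After 16 h at 37C, CCF4-AM substrate was added for 2 h, and the 460/530 nm emission ratio was scored as gain-of-signal versus DMSO.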

The target is the same in assay [4]. Put plainly: TOX21_p53_BLA_p4_ratio: Tox21 HCT-116 p53 Agonism Beta-lactamase Assay, Ratio, Phase 4 (AID 2283601). The method in brief:
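HCT116 cells carrying an inducible beta-lactamase reporter were plated at 4000 cells/well, rested 5 h, then exposed to compounds in DMSO (217-fold dilution) for 16 h at 37C. CCF4-AM substrate was loaded 2 h at room temperature; 460/530 nm emission ratio scored gain-of-signal versus DMSO.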

Assay [5] in a line: CCTE_Harrill_HTTr_Apoptosis_MCF7: CCTE's 6-hour Apoptosis Assessment for the High-Throughput Transcriptomics (HTTr) Platform, in MCF-7 cells cultured in DMEM + 10% fetal bovine serum, Harrill Lab (AID 2284011; active means hit-call score of the fitted dose curve at least 0.9, where 1 is the maximum; inactive means score below 0.9). The method in brief: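 Cells are dosed with test chemicals at eight concentrations and imaged 6 hours later for caspase-3/7 activity using a green fluorogenic detection reagent. Activity is fitted in both directions against DMSO controls.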

Assay [6] in a line: CCTE_Harrill_HTTr_CellCount_MCF7: CCTE's Cell Proliferation Assessment for the High-Throughput Transcriptomics (HTTr) Platform, Harrill Lab (AID 2284012).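 Further: count of Hoechst-stained nuclei per well by high-content imaging in MCF-7 cells; cells exposed to compound for six hours; intended direction is loss of nuclei count meaning fewer cells.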 The method in brief:
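Nuclei counting (Hoechst, high content imaging) in MCF-7 after a 6 h treatment at eight concentrations. Activity fitted bidirectionally, DMSO as negative control.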

Assay [7] concerns the target Thyroid hormone receptor alpha (Rattus norvegicus) + Thyroid hormone receptor beta (Rattus norvegicus) (UniProt P18113+P63059). Put plainly: TOX21_TR_LUC_GH3_Antagonist_Followup: Tox21 GH3 Thyroid Hormone Receptor Antagonism Luciferase Follow-Up Assay (AID 2283942). The method in brief:
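Rat pituitary GH3 cells with a TRα/TRβ-driven luciferase reporter, 5 h attachment, then 15 concentrations (92 uM to 5nM final) plus 1.0 nM T3 agonist, 24 h at 37C/5% CO2. ONE-Glo luminescence; signal change fitted against DMSO baseline.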

In a further assay the target is THRA (gene 7067) (UniProt P10827). Put plainly: TOX21_TRA_COA_Antagonist_Followup_ratio: Tox21 Thyroid Hormone Receptor alpha Antagonism through Coactivator Recruitment Follow-Up Assay, Ratio (AID 2283953). Summed up:
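This follow-up to the GH3 luciferase screen checks specificity in a cell-free format. It measures SRC-2 coactivator peptide binding to TRα LBD by TR-FRET and scores loss of ratio signal relative to DMSO.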

Assay [8] can be described thus: TOX21_TRB_BLA_Antagonist_Followup_viability: Viability Assessment in the Tox21 Thyroid Hormone Receptor beta Antagonism Beta-lactamase (BLA) Follow-Up Assay (AID 2283961). The method in brief:
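Cytotoxicity is measured in parallel with the antagonist-mode TRβ beta-lactamase screen, using ATP-coupled luciferase luminescence. Engineered HEK293T cells are treated for 18 h with 11-point compound series in triplicate.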

Another assay deals with THRB (gene 7068) (UniProt P10828). Put plainly: TOX21_TRB_COA_Antagonist_Followup_ratio: Tox21 Thyroid Hormone Receptor beta Antagonism through Coactivator Recruitment Follow-Up Assay, Ratio (AID 2283967). The method in brief:
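Cell-free TR-FRET coactivator recruitment with GST-tagged TRβ LBD (5.0 nM) and fluorescein-labeled SRC-2 peptide (200 nM) detected by terbium anti-GST antibody (2 nM). The 520:495 nm emission ratio was normalized to DMSO (0%) and T3 (100%).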

Assay [9] has as its target Retinoic acid receptor RXR-alpha (Homo sapiens) (UniProt P19793). Put plainly: TOX21_TR_RXR_BLA_Antagonist_Followup_ratio: Tox21 Thyroid Hormone Receptor beta Retinoid X Receptor alpha (RXRa) Antagonism Beta-lactamase (BLA) Follow-Up Assay, Ratio (AID 2283972). Summed up: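 Antagonist mode used GAL4 UAS-driven beta-lactamase in HEK293T cells expressing RXRa, treated for 16 h with compound concentration series. Activity was taken from the blue/green (460:530 nm) ratio of cleaved to uncleaved substrate.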

Assay [10] can be described thus: TOX21_p53_BLA_p5_viability: Viability Assessment in the Tox21 HCT-116 p53 Agonism Beta-lactamase Assay, Phase 5 (AID 2283600). Summed up:
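Counter-readout for cytotoxicity: ATP-dependent luminescence from CellTiter-Glo, read in the beta-lactamase wells after 30 min at RT, following a 16 h compound exposure at 37C.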

A further assay concerns the target PGR (gene 5241) (UniProt P06401). Kind of assay: TOX21_PR_BLA_Followup_Antagonist_ratio: Tox21 HEK293 Progesterone Receptor (PR) Antagonism Beta-lactamase Follow-Up Assay, Ratio (AID 2283934).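 Further: PR-UAS-bla HEK293T cells stimulated with 1 nM R5020 agonist for 16 hr.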 Summed up:
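Antagonist mode used 1 nM R5020 (final) as agonist on a beta-lactamase reporter line in HEK293T cells. Activity was taken from the substrate cleavage ratio after 16 hr exposure.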

A short description of assay [11]: TOX21_PR_LUC_Followup_Antagonist_viability: Viability Assessment in the Tox21 HEK293 Progesterone Receptor (PR) Antagonism Luciferase Follow-Up Assay (AID 2283940). The method in brief: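 Cellular ATP, measured with luciferase-coupled CellTiter-Glo, served as the viability endpoint after HEK293-PR-A-luc cells were exposed to test compounds for 16 h at 37C.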

Sequence of Cellular tumor antigen p53 (Homo sapiens) (P04637 whole entry, looked up): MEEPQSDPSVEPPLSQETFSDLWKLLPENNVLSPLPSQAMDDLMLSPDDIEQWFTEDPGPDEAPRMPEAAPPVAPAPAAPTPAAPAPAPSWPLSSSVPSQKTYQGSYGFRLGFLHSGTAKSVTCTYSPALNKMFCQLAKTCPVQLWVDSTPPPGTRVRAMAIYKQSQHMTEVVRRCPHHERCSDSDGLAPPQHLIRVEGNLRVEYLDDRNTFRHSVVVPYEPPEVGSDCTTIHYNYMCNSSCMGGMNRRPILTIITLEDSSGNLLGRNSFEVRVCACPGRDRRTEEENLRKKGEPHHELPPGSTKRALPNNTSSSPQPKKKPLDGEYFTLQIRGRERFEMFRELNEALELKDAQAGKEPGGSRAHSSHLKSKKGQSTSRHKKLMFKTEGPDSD
Sequence of PGR (gene 5241) (P06401 whole entry, looked up): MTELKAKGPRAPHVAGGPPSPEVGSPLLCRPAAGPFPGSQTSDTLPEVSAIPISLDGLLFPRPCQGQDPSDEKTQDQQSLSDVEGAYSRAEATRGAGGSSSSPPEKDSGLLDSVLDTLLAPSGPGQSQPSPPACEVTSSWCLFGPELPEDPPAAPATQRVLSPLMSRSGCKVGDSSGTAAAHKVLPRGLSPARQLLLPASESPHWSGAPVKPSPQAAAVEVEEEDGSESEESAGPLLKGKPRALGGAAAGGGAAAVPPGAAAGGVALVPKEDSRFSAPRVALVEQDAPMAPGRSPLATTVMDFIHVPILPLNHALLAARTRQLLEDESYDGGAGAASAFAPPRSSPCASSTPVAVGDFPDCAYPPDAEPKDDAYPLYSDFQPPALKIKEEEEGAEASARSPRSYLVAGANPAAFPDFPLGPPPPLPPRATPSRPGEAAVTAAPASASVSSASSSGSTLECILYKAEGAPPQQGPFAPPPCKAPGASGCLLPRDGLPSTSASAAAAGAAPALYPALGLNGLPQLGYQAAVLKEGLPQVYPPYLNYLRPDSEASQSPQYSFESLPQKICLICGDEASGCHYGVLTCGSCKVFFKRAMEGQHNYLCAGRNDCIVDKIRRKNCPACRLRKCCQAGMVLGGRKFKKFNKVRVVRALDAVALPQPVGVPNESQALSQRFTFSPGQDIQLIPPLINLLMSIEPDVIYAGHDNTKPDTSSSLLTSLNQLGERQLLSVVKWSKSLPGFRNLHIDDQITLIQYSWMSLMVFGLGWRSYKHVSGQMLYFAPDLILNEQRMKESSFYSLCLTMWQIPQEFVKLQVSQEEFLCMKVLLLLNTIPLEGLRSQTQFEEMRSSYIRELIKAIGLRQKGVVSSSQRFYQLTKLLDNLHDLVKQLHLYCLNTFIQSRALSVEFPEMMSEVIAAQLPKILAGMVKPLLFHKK
Sequence of Retinoic acid receptor RXR-alpha (Homo sapiens) (P19793 whole entry, looked up, the tested form may be a part): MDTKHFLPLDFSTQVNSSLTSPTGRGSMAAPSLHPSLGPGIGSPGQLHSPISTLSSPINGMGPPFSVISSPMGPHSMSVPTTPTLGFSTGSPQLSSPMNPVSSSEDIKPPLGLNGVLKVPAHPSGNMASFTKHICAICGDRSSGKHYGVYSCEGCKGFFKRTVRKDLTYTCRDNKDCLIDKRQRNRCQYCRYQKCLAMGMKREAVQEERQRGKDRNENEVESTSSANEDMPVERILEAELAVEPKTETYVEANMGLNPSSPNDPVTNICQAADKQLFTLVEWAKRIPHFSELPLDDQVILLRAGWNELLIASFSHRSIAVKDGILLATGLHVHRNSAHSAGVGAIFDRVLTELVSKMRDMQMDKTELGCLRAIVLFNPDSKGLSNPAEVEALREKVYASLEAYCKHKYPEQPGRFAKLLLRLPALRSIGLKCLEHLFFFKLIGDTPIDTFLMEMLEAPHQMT
Sequence of THRA (gene 7067) (P10827 whole entry, looked up, the tested form may be a part): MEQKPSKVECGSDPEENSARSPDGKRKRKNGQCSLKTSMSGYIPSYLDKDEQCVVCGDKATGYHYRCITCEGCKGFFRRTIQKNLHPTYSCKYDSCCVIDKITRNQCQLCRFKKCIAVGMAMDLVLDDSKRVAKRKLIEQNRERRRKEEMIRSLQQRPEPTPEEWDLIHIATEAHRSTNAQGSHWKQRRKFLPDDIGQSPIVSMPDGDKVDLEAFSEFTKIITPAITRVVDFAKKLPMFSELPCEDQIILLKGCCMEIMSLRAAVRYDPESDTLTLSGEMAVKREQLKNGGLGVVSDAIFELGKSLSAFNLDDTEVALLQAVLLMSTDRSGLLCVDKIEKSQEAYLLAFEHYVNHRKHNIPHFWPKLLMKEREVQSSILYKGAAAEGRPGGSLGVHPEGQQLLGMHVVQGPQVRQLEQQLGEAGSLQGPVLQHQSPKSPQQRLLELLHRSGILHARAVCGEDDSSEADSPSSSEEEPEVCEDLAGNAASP
Sequence of THRB (gene 7068) (P10828 whole entry, looked up, the tested form may be a part): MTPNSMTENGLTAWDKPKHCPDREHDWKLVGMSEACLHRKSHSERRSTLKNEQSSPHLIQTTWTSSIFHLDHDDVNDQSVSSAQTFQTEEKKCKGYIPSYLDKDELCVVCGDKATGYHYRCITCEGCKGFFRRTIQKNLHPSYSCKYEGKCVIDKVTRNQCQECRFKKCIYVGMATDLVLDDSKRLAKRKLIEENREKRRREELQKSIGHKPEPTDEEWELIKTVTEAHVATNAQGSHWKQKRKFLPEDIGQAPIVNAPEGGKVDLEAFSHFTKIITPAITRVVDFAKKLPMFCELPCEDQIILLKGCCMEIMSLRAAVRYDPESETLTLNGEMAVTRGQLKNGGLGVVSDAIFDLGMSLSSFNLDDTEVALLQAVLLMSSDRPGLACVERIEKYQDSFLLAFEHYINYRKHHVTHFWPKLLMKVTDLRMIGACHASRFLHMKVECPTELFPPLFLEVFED

`Cc1ccc2cc(C)ccc2c1`: the result in assay [1], in assay [2], in assay [3], in assay [4], in [5] and in [6] was inactive.

What is called AC50 is the concentration at which the activity in the assay is half-maximal. As for `CCCCCCCCn1cc[n+](C)c1`, the values for the concentration at half-maximal activity (AC50) in [1] and in [2] were 9.49 µM (active) [middle of 4 runs] and 14.7 µM (active) [middle of 4 runs], respectively. Besides, the result in assay [3] and in assay [4] was inactive.

In the case of `Cc1ncc(CNC(=O)N(CCCl)N=O)c(N)n1`, the result in [1], in assay [2], in assay [3] and in assay [4] was inactive.

On to `COc1cc([C@@H]2c3cc4c(cc3[C@@H](O)[C@H]3COC(=O)[C@H]23)OCO4)cc(OC)c1O`, for which the concentration at half-maximal activity (AC50) in [1] is 35.5 µM (active). For the same molecule, the outcome (in assay [2]; in assay [3]; in assay [4]; in [7]; with THRA (gene 7067); in assay [8]) was inactive. The result (in the assay with THRB (gene 7068); in [9]) was inactive.

Turning to `CC(C)=CCN1CC[C@@]2(C)c3cc(O)ccc3C[C@@H]1[C@@H]2C`, the AC50 in [1] was 86.2 µM (active). Further, the outcome in assay [2], in assay [10] and in [4] was inactive.

Take `C[C@]12C=CC(=O)C=C1CC[C@@H]1[C@@H]2CC[C@@]2(C)[C@H]1CC[C@]2(C)O`: the outcome (in assay [1]; in assay [2]; in assay [3]; in [4]; with PGR (gene 5241); in [11]) was inactive.

On to `COc1c(C(C)(C)C)cc([N+](=O)[O-])c(C)c1[N+](=O)[O-]`, for which the outcome in assay [1], in assay [2], in assay [10] and in assay [4] was inactive.

For `CC[C@H]1C[C@@H]2C[C@H]3c4[nH]c5ccc(OC)cc5c4CCN(C2)[C@@H]13`, the result in assay [1], in assay [2] and in assay [4] was inactive.

On to `CCOP(=O)(OCC)OP(=O)(OCC)OCC`, for which the outcome in assay [1], in assay [2], in assay [3] and in [4] was inactive.

As to `O=C(N[C@H]1N=C(c2ccccc2F)c2cccc3c2N(CC3)C1=O)c1cc2ccccc2[nH]1`, the outcome in [1], in assay [2], in [3] and in assay [4] was inactive.

Take `CCC(N)Cc1c[nH]c2ccccc12` (centres undefined): the result in assay [1], in assay [2], in assay [3] and in assay [4] was inactive.

Regarding `O=C1OC(c2ccc(O)c(S(=O)(=O)O)c2)(c2ccc(O)c(S(=O)(=O)O)c2)c2c(Br)c(Br)c(Br)c(Br)c21`, the result in assay [1], in [2], in assay [10] and in assay [4] was inactive.

With `CON(C)C(=O)Nc1ccc(Cl)cc1`, the result in assay [1], in [2], in assay [3] and in assay [4] was inactive.

`CCCC[N+]1(C)CCCC1` (tested in a mixture with another compound): the result in assay [1], in assay [2] and in assay [3] was inactive. Besides, in [4], the half-maximal activity concentration (AC50) was 86.9 µM (active).
